Source: PubChem BioAssay (NCI)
This is part of a sample that, as a whole, favours compounds with a hit. Of some 83,000 tested, about 20% had one in any assay.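 Cell lines were cultured in 96-well plates, exposed to a single compound concentration, and assessed for percent growth 48 hours later.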 A number with no mark means an inactive call. The source made the active and inactive calls. How the source made its calls: active means growth percent below 10; inactive means the rest.

Experiments:
Test in all cases: NCI-60 one-dose screen, 48 h (100 = growth as untreated, 0 = no growth, -100 = all killed)
Conditions in all cases: 10 µM unless noted
NCI-H23 lung = tested on: NCI-H23 lung
NCI-H226 lung = tested on: NCI-H226 lung
NCI-H322M lung = tested on: NCI-H322M lung
HOP-62 NSCLC = tested on: HOP-62 NSCLC
NCI-H460 lung = tested on: NCI-H460 lung
HOP-92 NSCLC = tested on: HOP-92 NSCLC
NCI-H522 lung = tested on: NCI-H522 lung
A549/ATCC NSCLC = tested on: A549/ATCC NSCLC
786-0 renal = tested on: 786-0 renal
COLO 205 colon = tested on: COLO 205 colon
DU-145 prostate = tested on: DU-145 prostate
MALME-3M melanoma = tested on: MALME-3M melanoma
MDA-MB-231 breast = tested on: MDA-MB-231 breast
RXF 393 renal = tested on: RXF 393 renal
SF-268 CNS = tested on: SF-268 CNS
SF-539 CNS = tested on: SF-539 CNS
M14 melanoma = tested on: M14 melanoma
SF-295 CNS = tested on: SF-295 CNS
UACC-257 melanoma = tested on: UACC-257 melanoma
K-562 leukemia = tested on: K-562 leukemia

Q: Which results are given for O=C(CSC1CCc2ccccc21)N/N=C/c1ccccc1O (stereo not drawn)?
A: growth (NCI-H23 lung): 55.5%; growth (NCI-H226 lung): 67.7%; growth (NCI-H322M lung): 22.6%; growth (HOP-62 NSCLC): 47.5%; growth (NCI-H460 lung): 30.9%; growth (HOP-92 NSCLC): 77.4%; growth (NCI-H522 lung): 7.47% (active); growth (A549/ATCC NSCLC): 48.2%; growth (786-0 renal): 66.6%; growth (COLO 205 colon): 45.7%; growth (DU-145 prostate): 52.8%; growth (MALME-3M melanoma): 53.3%; growth (MDA-MB-231 breast): 45.2%; growth (RXF 393 renal): 75.1%; growth (SF-268 CNS): 39.5%; growth (SF-539 CNS): 54.7%; growth (M14 melanoma): 47.4%

Q: Which results are given for O=C1CCCCC1(c1ccccc1)c1ccccc1?
A: growth (NCI-H23 lung): 98.8%; growth (NCI-H226 lung): 99.8%; growth (NCI-H322M lung): 111%; growth (HOP-62 NSCLC): 103%; growth (NCI-H460 lung): 103%; growth (HOP-92 NSCLC): 89.3%; growth (NCI-H522 lung): 99%; growth (A549/ATCC NSCLC): 110%; growth (786-0 renal): 109%; growth (COLO 205 colon): 109%; growth (MDA-MB-231 breast): 101%; growth (RXF 393 renal): 93.8%; growth (SF-268 CNS): 98.2%; growth (SF-295 CNS): 97%; growth (SF-539 CNS): 94%; growth (UACC-257 melanoma): 106%; growth (M14 melanoma): 99%

Q: Which results are given for CCc1cnc(=S)n(-c2ccccc2)c1?
A: growth (NCI-H23 lung): 88.5%; growth (NCI-H226 lung): 110%; growth (NCI-H322M lung): 117%; growth (HOP-62 NSCLC): 103%; growth (NCI-H460 lung): 116%; growth (HOP-92 NSCLC): 97.8%; growth (NCI-H522 lung): 105%; growth (A549/ATCC NSCLC): 98.3%; growth (786-0 renal): 99.9%; growth (COLO 205 colon): 120%; growth (DU-145 prostate): 104%; growth (K-562 leukemia): 117%; growth (MDA-MB-231 breast): 107%; growth (RXF 393 renal): 129%; growth (SF-268 CNS): 100%; growth (SF-539 CNS): 101%; growth (UACC-257 melanoma): 120%; growth (M14 melanoma): 106%

Q: With C=C[C@@H]1C[C@H](O)Cc2ccccc2N1 as the compound, how does the growth (NCI-H23 lung) read?
A: The growth was 104%.

Q: And the growth (NCI-H226 lung)?
A: The growth was 111%.

Q: What about the growth (NCI-H322M lung) of the same compound?
A: The growth was 125%.

Q: What about the growth (HOP-62 NSCLC) of the same compound?
A: The growth was 99.2%.

Q: And the growth (NCI-H460 lung)?
A: Its growth is 107%.

Q: And the growth (HOP-92 NSCLC)?
A: Its growth is 137%.

Q: What about the growth (NCI-H522 lung) of the same compound?
A: The growth was 121%.

Q: And the growth (A549/ATCC NSCLC)?
A: Its growth is 95.4%.

Q: And the growth (786-0 renal)?
A: The growth was 112%.

Q: And the growth (COLO 205 colon)?
A: Its growth is 117%.

Q: And the growth (DU-145 prostate)?
A: The growth was 115%.

Q: What about the growth (MALME-3M melanoma) of the same compound?
A: Its growth is 113%.

Q: And the growth (MDA-MB-231 breast)?
A: The growth was 101%.

Q: What about the growth (RXF 393 renal) of the same compound?
A: Its growth is 120%.

Q: And the growth (SF-268 CNS)?
A: The growth was 107%.

Q: And the growth (SF-295 CNS)?
A: The growth was 109%.

Q: What about the growth (SF-539 CNS) of the same compound?
A: The growth was 101%.

Q: What about the growth (UACC-257 melanoma) of the same compound?
A: The growth was 104%.

Q: And the growth (M14 melanoma)?
A: Its growth is 108%.

Q: Which results are given for COc1cc(-c2ncn(/C=C\C(=O)OC(C)C)n2)cc(C(F)(F)F)c1?
A: growth (NCI-H23 lung): 17.5%; growth (NCI-H226 lung): -47% (active); growth (NCI-H322M lung): 0.838% (active); growth (HOP-62 NSCLC): -18.5% (active); growth (NCI-H460 lung): -31.7% (active); growth (HOP-92 NSCLC): 7.61% (active); growth (NCI-H522 lung): -70.9% (active); growth (A549/ATCC NSCLC): 12.9%; growth (786-0 renal): 9.65% (active); growth (COLO 205 colon): -62.2% (active); growth (DU-145 prostate): 15.7%; growth (K-562 leukemia): 3.62% (active); growth (MALME-3M melanoma): -1.62% (active); growth (RXF 393 renal): -41.1% (active); growth (SF-268 CNS): -1.06% (active); growth (SF-295 CNS): 61.3%; growth (SF-539 CNS): -36.8% (active); growth (UACC-257 melanoma): 60.3%

Q: Which growth (NCI-H23 lung) does the source give for Cn1c(=O)c2[nH]c(C3CC=CCC3)nc2n(C)c1=O (stereo not drawn) here?
A: The growth was 98.2%.

Q: And the growth (NCI-H226 lung)?
A: Its growth is 103%.

Q: What about the growth (NCI-H322M lung) of the same compound?
A: Its growth is 102%.

Q: And the growth (HOP-62 NSCLC)?
A: The growth was 90.5%.

Q: What about the growth (NCI-H460 lung) of the same compound?
A: The growth was 109%.

Q: And the growth (HOP-92 NSCLC)?
A: The growth was 70.1%.

Q: And the growth (NCI-H522 lung)?
A: Its growth is 98%.

Q: What about the growth (A549/ATCC NSCLC) of the same compound?
A: Its growth is 106%.

Q: And the growth (786-0 renal)?
A: Its growth is 105%.

Q: And the growth (COLO 205 colon)?
A: Its growth is 97.4%.

Q: And the growth (DU-145 prostate)?
A: The growth was 101%.

Q: What about the growth (MALME-3M melanoma) of the same compound?
A: The growth was 107%.

Q: What about the growth (MDA-MB-231 breast) of the same compound?
A: The growth was 94.6%.

Q: What about the growth (RXF 393 renal) of the same compound?
A: Its growth is 115%.

Q: And the growth (SF-268 CNS)?
A: Its growth is 96%.

Q: And the growth (SF-295 CNS)?
A: Its growth is 89.5%.

Q: What about the growth (UACC-257 melanoma) of the same compound?
A: The growth was 116%.

Q: And the growth (M14 melanoma)?
A: Its growth is 111%.

Q: O=C1c2c(Cl)c(Cl)c(Cl)c(Cl)c2C(=O)C2(Cl)CC=CCC12Cl (stereo not drawn) was tested. Which growth (NCI-H23 lung) did it give?
A: The growth was 10%.

Q: What about the growth (NCI-H226 lung) of the same compound?
A: The growth was 73%.

Q: What about the growth (NCI-H322M lung) of the same compound?
A: Its growth is 72.6%.

Q: What about the growth (HOP-62 NSCLC) of the same compound?
A: Its growth is -90.2% (active).

Q: And the growth (NCI-H460 lung)?
A: The growth was 50.3%.

Q: What about the growth (HOP-92 NSCLC) of the same compound?
A: Its growth is -58.1% (active).

Q: And the growth (NCI-H522 lung)?
A: The growth was -80.7% (active).

Q: And the growth (A549/ATCC NSCLC)?
A: The growth was 74.1%.

Q: And the growth (786-0 renal)?
A: The growth was 0.0645% (active).

Q: And the growth (COLO 205 colon)?
A: The growth was -77.3% (active).

Q: And the growth (DU-145 prostate)?
A: Its growth is -74.2% (active).

Q: What about the growth (MALME-3M melanoma) of the same compound?
A: The growth was -3.27% (active).

Q: And the growth (MDA-MB-231 breast)?
A: Its growth is 18.2%.

Q: What about the growth (RXF 393 renal) of the same compound?
A: The growth was -78.3% (active).

Q: And the growth (SF-268 CNS)?
A: The growth was -96.2% (active).

Q: What about the growth (SF-295 CNS) of the same compound?
A: Its growth is 106%.

Q: And the growth (SF-539 CNS)?
A: Its growth is 48.1%.

Q: What about the growth (UACC-257 melanoma) of the same compound?
A: The growth was -34.4% (active).

Q: And the growth (M14 melanoma)?
A: Its growth is -12% (active).

Q: How did the growth (NCI-H23 lung) turn out when Cc1cccc(/C=N/Nc2cc(C)c3cccc(C)c3n2)n1 was run?
A: Its growth is 94.3%.

Q: And the growth (NCI-H226 lung)?
A: The growth was 86.9%.

Q: What about the growth (NCI-H322M lung) of the same compound?
A: Its growth is 100%.

Q: What about the growth (HOP-62 NSCLC) of the same compound?
A: Its growth is 110%.

Q: And the growth (NCI-H460 lung)?
A: Its growth is 92.9%.

Q: And the growth (HOP-92 NSCLC)?
A: Its growth is 75.5%.

Q: What about the growth (NCI-H522 lung) of the same compound?
A: The growth was 87%.

Q: And the growth (A549/ATCC NSCLC)?
A: The growth was 87.8%.

Q: And the growth (786-0 renal)?
A: Its growth is 107%.

Q: And the growth (COLO 205 colon)?
A: Its growth is 96.2%.

Q: And the growth (DU-145 prostate)?
A: Its growth is 101%.

Q: What about the growth (K-562 leukemia) of the same compound?
A: Its growth is 69.8%.

Q: And the growth (MDA-MB-231 breast)?
A: The growth was 90.4%.

Q: And the growth (RXF 393 renal)?
A: Its growth is 98.2%.

Q: And the growth (SF-268 CNS)?
A: Its growth is 101%.

Q: And the growth (SF-539 CNS)?
A: Its growth is 88%.

Q: And the growth (UACC-257 melanoma)?
A: Its growth is 80%.

Q: What about the growth (M14 melanoma) of the same compound?
A: Its growth is 98.4%.

Q: What does the source list for Clc1cc2c(nn1)Nc1ccccc1S2?
A: growth (NCI-H23 lung): 94.7%; growth (NCI-H226 lung): 104%; growth (NCI-H322M lung): 97.8%; growth (HOP-62 NSCLC): 97.5%; growth (NCI-H460 lung): 99.2%; growth (HOP-92 NSCLC): 83.6%; growth (NCI-H522 lung): 56.5%; growth (A549/ATCC NSCLC): 91.7%; growth (786-0 renal): 99.3%; growth (COLO 205 colon): 116%; growth (DU-145 prostate): 109%; growth (K-562 leukemia): 98.2%; growth (MALME-3M melanoma): 103%; growth (MDA-MB-231 breast): 114%; growth (SF-268 CNS): 102%; growth (SF-295 CNS): 108%; growth (SF-539 CNS): 89%; growth (UACC-257 melanoma): 73.5%; growth (M14 melanoma): 107%
